A selection: hits, their analogues and other compounds. The true share with any hit is near 1.8%.
IkB sig inh = IkB pathway inhibition in ABC-DLBCL cells | ABC-DLBCL IkBa-CBG/CBR dual luciferase ratio, 4 h; response scale: scaled: untreated 0%, proteasome inhibitor 100% | Potency, µM (doses to about 57.1 µM), for inactives: top-dose IkBa stabilization activation | actives 0.04% (n = 110,000) | AID 445; active means well fitted curve in the direction sought with a large enough effect in the signal ratio, not every such curve was filed as active; inconclusive means small, poorly fitted or top-dose-only effect, or a change in a side signal; the % refers to the signal ratio;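 further: the direction sought is a rising ratio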
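In this assay, an IκBα–CBG68 fusion accumulates when IKK-driven degradation is blocked; native CBR normalizes for cell number. OCI-Ly3 cells were treated 4 h with compound and doxycycline, then green and red light read after Chroma-Glo addition.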
Peg3 imprint = induces erasure of genomic imprints in mouse ES cells; actives 0.02% (n = 110,000); Potency, µM (titrated, usually from 60.7 µM), without a hit: top-dose activity change, positive = activation, actives largely listed as activators; mouse ES Peg3-LacZ reporter, beta-gal luminescence, 40 h
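Readout: BetaGlo luminescence (5 min, room temp) for LacZ from the normally silent maternal Peg3 allele in female Peg3LacZ-Neo ES cells. Cells 300/well, 40 h, 37C, 5% CO2. Data normalized per plate to negative controls.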
p53ts 39C kill = p53ts cell cytotoxicity, nonpermissive temperature. H1299-p53A138V viability at 39C, ATP luminescence, 24 h. Potency, µM (series often up to 46.1 µM), inactives show at the top dose activity change, negative = cell killing, usual class: cytotoxic. actives 1.5% (n = 130,000). AID 902; further: on the % scale 0 is the no-effect control and ±100 the full control effect; nearly all actives have a fitted effect of over 55% in size
p53ts 32C kill = p53ts cell cytotoxicity, permissive temperature; AID 924; H1299-p53A138V at 32C, ATP luminescence viability, 24 h; Potency, µM (highest dose often 46.1 µM), inactives show top-dose activity change, negative = cytotoxicity, most hits filed as cytotoxic; actives 0.93% (n = 130,000);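 further: 0% = DMSO and -100% = full killing by reference compound; nearly all actives have a fitted effect of over 55% in size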
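Viability by ATPlite luminescence after 24 h compound treatment (up to 46 uM) at the permissive 32C. Cells are H1299 carrying p53 A138V. Scale runs from DMSO basal to 100 uM tamoxifen as full kill; AC50 from Hill fits.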
An asterisk follows results filed as active; ? = inconclusive; nt = no result given; [ ] = another dose, or the depositor's remark. Unless noted, the call rests on the fitted dose curve; in most records, active means well fitted curve in the direction sought with a large enough effect; inconclusive means small, poorly fitted or top-dose-only effect, or another doubt; inactive means no such curve, though single readings can be large; an effect the other way counts as inactive or inconclusive. Potency means the concentration at half of the fitted maximal effect.

SMILES | IkB sig inh | Peg3 imprint | p53ts 39C kill | p53ts 32C kill
C/C(=N\NC(=O)C1CC1)c1ccc(Cl)cc1 | nt | nt | 0% | nt
Cc1ccc(C(=O)Nc2ccccc2C(=O)NC(CC(=O)O)C(=O)O)cc1 (configuration not stated) | ? | -31% | -25% | -24%
Cc1ccc(CNC(=O)c2cc3ccc4cccnc4c3[nH]2)cc1 | ? | 25%[10.9 µM] | -21% | -2%
O=C(CN1C(=O)C(c2ccc(F)cc2)=NC12CCCCCC2)Nc1ccc(F)c(Cl)c1 | ? | -5%[10.9 µM] | 10µM* | 20%
Nc1cccc(-c2cn3ccsc3n2)c1 | 3% | -45%[10.9 µM] | 25µM* | ?
COc1ccccc1-c1cc(C(F)(F)F)nc(S(=O)(=O)CCCC(=O)Nc2cc(Br)ccc2O)n1 | ? | -17%[10.9 µM] | ? | 20µM*
O=C(Cc1cc(=O)[nH]c(=O)[nH]1)NCCN1CCOCC1 | 1% | -50% | ? | 13µM*
N#Cc1c(-c2ccccc2)no[n+]1[O-] | ? | -30% | 16µM* | ?
CC(C)Nc1ccc(-c2nc(-c3ccccn3)no2)cc1[N+](=O)[O-] | 0% | -16%[10.9 µM] | -3% | -9%
COCc1cc(=O)n2c(-c3ccc(C)cc3)n[nH]c2n1 | ? | -30% | 10µM* | 10µM*
CCCCN(C)S(=O)(=O)c1ccc(C(=O)Nc2nnc(CSC)o2)cc1 | 1% | -24% | 10µM* | -21%
Cn1c(-c2ccc(Br)o2)nc2cc(Br)ccc21 | -1% | -86% | ? | ?
CCSc1ncc(Cl)c(C(=O)N2CCN(c3ccc(OC)cc3)CC2)n1 | ? | -9%[10.9 µM] | 0% | 4%
Cc1ccc(CNS(=O)(=O)c2cc(C(=O)Nc3cccc(C(F)(F)F)c3)ccc2F)cc1 | ? | -8%[10.9 µM] | 13µM* | -18%
CC1CCN(C(=O)c2cc(-c3ccc(Cl)cc3)on2)CC1 | ? | 4%[10.9 µM] | 0% | 8%
Cc1cccc(-c2nc(-c3ccc4c(c3)[nH]c(=O)n4C)no2)c1 | -1% | -16%[10.9 µM] | -28% | 1%
CCCCc1ccc(C(=O)Nc2ccc3nc(N4CCN(CC)CC4)cc(C)c3c2)cc1 | ? | -26%[10.9 µM] | 7.9µM* | -8%
CCCCN(C)CCCNC(=O)Cn1ncc2c3ccccc3n(Cc3ccccc3F)c2c1=O | 0% | -6%[10.9 µM] | 13µM* | -4%
COc1ccc(-c2noc(-c3cccc(OC)c3OC)n2)cc1 | ? | -3%[10.9 µM] | ? | 13µM*
O=C1CC(c2ccccc2)Sc2ccccc2N1Cc1ccccc1F (configuration not stated) | ? | ? | -28% | 10%
COc1ccccc1-c1nc(CNC(=O)NC2CCCCC2)c(C)o1 | 1% | -11%[10.9 µM] | 24% | 1%
CC(C)(C)OC(=O)N1CCC(c2c(C(=O)NCCN3CCC(Cc4ccccc4)CC3)cnn2-c2ccc(F)cc2)CC1 | ? | -10%[10.9 µM] | 25µM* | ?
O=C(Nc1cccc(C(F)(F)F)c1)c1noc2c1CCc1ccccc1-2 | ? | -3%[10.9 µM] | -16% | -1%
CCCN1C(=O)c2ccccc2NC1c1ccc(OC)cc1O (configuration not stated) | -1% | 7% | -13% | -19%
COc1ccc(S(=O)(=O)N2CCN(c3ccccc3F)CC2)cc1-c1noc(C)n1 | 0% | -7%[10.9 µM] | 13µM* | ?
SMILES | IkB sig inh | Peg3 imprint | p53ts 39C kill | p53ts 32C kill
O=C(c1cc(-c2ccc(Cl)c(Cl)c2)on1)N1CCCC1 | 10% | -9% | 4% | -4%
CCN(CC)c1ccc2cc(-c3nc4ccccc4[nH]3)c(=O)oc2c1 | 0% | -59% | 0.4µM* | 0.32µM*
Cc1ccc(OCCCn2c(CCNC(=O)C3CCCCC3)nc3ccccc32)c(C)c1 | ? | -12%[10.9 µM] | ? | 4%
Cc1cc(C)c(-c2n[nH]c3c2C(c2ccccc2F)N(Cc2ccco2)C3=O)c(O)c1 (configuration not stated) | ? | -16%[10.9 µM] | 16µM* | -23%
COc1cccc(-c2nnc(Nc3nc4c(F)cccc4s3)o2)c1 | ? | -44% | 13µM* | ?
COc1ccc2c(c1OC)C(=O)N1c3cccc(Cl)c3C(=O)OC21 (configuration not stated) | -1% | -3% | 1% | 11%
COc1ccc(-c2ccc(Nc3ccc(C(=O)N4CCOCC4)cc3)nn2)cc1OC | nt | nt | 8% | 8%
COc1ccccc1Nc1nn2c(=O)c3ccc(C(=O)N4CCCC(C)C4)cc3nc2s1 (configuration not stated) | ? | 10%[10.9 µM] | -3% | ?
CC[C@@H](C)[C@H]1O[C@]2(CC[C@@H]1C)C[C@@H]1C[C@@H](C/C=C(\C)[C@@H](O[C@H]3C[C@H](OC)[C@@H](O[C@H]4C[C@H](OC)[C@@H](O)[C@H](C)O4)[C@H](C)O3)[C@@H](C)/C=C/C=C3\CO[C@@H]4[C@H](O)C(C)=C[C@@H](C(=O)O1)[C@]34O)O2 | nt | -33% | nt | nt
CCOc1cc2[nH]c(=O)n(CC3CCC(C(=O)NCCC(C)C)CC3)c(=O)c2cc1OCC (configuration not stated) | -2% | -2% | 6% | 1%
Cc1c(C)n(C)c2ccc(C(=O)NCCCN3CCCCC3)cc12 | 0% | -14%[10.9 µM] | 2% | -1%
CC(=O)c1cccc(NC(=O)Nc2ccc3c(c2)N(C)C(=O)CS3)c1 | ? | -14% | 20µM* | ?
c1ccc(Nc2nc(-c3cccnc3)cs2)nc1 | ? | -81% | 16µM* | ?
O=C(Nc1ccc(Cl)cc1)c1cc(S(=O)(=O)NC2CCCCCC2)ccc1F | ? | -14%[10.9 µM] | 13µM* | 4%
COc1cccc(-c2cc(N(C)Cc3ccco3)ncn2)c1 | -1%[11.4 µM] | -84% | 13µM* | ?
Nc1ncnc2c1nc(Cl)n2C1OC(CO)C(O)C1O (configuration not stated) | nt | -10% | ? | ?
COc1cccc(NC(=O)COc2ccccc2C(N)=O)c1 | ? | -79% | 10µM* | 16µM*
N=c1cc(C2(O)CCCCC2)n2c(nc3ccccc32)s1 | 0% | -51% | 1.3µM* | 1µM*
COc1ccccc1-c1cc(C(F)(F)F)nc(S(=O)(=O)CCCC(=O)Nc2ccccc2F)n1 | ? | -11%[10.9 µM] | 3.2µM* | ?
CCOc1ccc(NC(=O)Cn2c(=O)n(-c3ccccc3)c(=O)c3c4c(sc32)CCCC4)cc1 | -1% | 20%[10.9 µM] | -10% | -9%
CC(C)(C)Nc1ncnc2c1cnn2-c1ccccc1 | ? | -24% | 10µM* | 7.9µM*
CCN(CC)CCNC(=O)c1[nH]c2ccccc2c1Sc1ccc(Cl)cc1 | ? | -2%[10.9 µM] | -15% | -8%
Cc1cccc(C)c1Nc1nc2ccccc2o1 | 2% | -2% | -14% | 0%
O=C(OCC#CCSc1nnc(-c2ccncc2)o1)c1cccs1 | 0% | -18% | -2% | 8%
COc1ccc(NC(=O)c2cnc(N3CCCCC3)c3ccccc23)cc1Cl | ? | -12%[10.9 µM] | ? | -2%
[N-]=[N+]=Nc1nc2c(N)ncnc2n1C1OC(CO)C(O)C1O (configuration not stated) | nt | -7% | 2.5µM* | 2µM*

Compound activity: PubChem, National Center for Advancing Translational Sciences (NCATS)
